The values that follow come from the supplement of paper PMC12819154, “High-throughput peptide-centric local stability assay extends protein–ligand identification to membrane proteins, tissues and bacteria” (Nature Structural & Molecular Biology, 2025).

UniProt P58044, sequence (P58044 whole entry): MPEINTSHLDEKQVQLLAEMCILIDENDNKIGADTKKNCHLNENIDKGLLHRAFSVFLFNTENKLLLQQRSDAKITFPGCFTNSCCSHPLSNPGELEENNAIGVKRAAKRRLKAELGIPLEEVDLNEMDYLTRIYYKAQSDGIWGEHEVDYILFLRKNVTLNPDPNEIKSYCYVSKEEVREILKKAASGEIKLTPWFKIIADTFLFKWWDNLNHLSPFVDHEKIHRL
UniProt O35492, sequence (O35492 whole entry): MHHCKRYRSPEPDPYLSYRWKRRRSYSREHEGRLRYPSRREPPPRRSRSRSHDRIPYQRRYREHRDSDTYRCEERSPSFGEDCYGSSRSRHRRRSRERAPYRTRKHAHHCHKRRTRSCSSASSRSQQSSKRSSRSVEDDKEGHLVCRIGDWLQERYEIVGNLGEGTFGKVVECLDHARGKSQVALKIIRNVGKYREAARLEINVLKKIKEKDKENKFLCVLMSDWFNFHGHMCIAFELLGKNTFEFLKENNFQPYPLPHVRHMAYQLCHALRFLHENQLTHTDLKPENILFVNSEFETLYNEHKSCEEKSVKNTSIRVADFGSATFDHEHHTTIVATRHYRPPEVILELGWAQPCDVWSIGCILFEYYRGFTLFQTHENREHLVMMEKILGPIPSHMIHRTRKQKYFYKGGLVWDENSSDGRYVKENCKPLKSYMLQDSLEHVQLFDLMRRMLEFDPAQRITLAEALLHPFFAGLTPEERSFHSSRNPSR
UniProt P63158, sequence (P63158 whole entry): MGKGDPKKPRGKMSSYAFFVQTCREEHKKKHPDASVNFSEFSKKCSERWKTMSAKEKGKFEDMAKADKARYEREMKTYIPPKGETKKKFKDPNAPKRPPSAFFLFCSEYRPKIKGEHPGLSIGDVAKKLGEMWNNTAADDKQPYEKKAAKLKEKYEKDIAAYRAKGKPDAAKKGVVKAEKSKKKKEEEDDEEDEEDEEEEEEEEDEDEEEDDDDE
UniProt Q8CC86, sequence (Q8CC86 whole entry): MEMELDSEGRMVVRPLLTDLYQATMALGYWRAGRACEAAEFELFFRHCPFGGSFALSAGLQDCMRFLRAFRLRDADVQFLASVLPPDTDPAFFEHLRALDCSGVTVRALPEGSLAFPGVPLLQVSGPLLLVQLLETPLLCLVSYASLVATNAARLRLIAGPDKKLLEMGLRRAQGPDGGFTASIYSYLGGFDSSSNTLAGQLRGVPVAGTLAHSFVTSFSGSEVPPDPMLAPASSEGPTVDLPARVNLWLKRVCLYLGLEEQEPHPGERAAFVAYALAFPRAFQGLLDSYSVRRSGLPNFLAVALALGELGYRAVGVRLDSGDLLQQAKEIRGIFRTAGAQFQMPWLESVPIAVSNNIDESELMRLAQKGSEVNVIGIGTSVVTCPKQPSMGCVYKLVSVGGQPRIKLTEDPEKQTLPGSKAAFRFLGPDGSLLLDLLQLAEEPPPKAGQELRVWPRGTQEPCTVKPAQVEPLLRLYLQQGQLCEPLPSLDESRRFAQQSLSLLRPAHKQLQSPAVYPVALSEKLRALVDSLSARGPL
UniProt O88643, sequence (O88643 whole entry): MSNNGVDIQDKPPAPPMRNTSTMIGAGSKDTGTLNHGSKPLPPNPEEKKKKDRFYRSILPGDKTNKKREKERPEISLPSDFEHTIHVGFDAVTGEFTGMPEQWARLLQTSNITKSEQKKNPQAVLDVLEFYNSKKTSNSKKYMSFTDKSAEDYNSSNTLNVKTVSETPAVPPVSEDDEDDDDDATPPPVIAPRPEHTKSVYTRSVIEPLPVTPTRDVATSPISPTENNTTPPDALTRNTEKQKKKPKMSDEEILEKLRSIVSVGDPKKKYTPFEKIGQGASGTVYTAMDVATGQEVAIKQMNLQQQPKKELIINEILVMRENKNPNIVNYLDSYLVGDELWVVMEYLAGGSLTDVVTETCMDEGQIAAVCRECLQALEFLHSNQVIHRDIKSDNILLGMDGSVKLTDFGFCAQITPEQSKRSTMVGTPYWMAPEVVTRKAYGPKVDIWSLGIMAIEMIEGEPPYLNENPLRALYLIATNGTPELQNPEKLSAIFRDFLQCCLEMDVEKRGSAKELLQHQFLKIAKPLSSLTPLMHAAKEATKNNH
UniProt Q3TLP5, sequence (Q3TLP5 whole entry): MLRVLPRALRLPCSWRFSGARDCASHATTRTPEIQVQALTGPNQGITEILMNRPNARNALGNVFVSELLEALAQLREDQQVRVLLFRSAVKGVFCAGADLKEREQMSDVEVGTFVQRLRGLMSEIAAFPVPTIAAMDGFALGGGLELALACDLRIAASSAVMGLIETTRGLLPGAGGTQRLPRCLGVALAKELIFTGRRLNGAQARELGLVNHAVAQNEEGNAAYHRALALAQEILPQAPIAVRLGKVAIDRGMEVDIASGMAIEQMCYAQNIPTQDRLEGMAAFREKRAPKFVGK
UniProt Q9WVJ2, sequence (Q9WVJ2 whole entry): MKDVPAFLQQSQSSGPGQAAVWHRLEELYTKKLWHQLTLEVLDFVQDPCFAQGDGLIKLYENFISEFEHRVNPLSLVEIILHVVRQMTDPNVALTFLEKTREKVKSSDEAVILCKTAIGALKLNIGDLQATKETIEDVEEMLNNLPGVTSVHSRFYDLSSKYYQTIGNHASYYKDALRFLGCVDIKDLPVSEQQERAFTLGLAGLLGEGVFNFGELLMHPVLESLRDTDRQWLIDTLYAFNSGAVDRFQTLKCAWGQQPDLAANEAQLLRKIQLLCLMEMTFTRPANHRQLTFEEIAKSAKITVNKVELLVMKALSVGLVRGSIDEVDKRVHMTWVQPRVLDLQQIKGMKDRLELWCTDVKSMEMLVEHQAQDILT
UniProt Q9CZW4, sequence (Q9CZW4 whole entry): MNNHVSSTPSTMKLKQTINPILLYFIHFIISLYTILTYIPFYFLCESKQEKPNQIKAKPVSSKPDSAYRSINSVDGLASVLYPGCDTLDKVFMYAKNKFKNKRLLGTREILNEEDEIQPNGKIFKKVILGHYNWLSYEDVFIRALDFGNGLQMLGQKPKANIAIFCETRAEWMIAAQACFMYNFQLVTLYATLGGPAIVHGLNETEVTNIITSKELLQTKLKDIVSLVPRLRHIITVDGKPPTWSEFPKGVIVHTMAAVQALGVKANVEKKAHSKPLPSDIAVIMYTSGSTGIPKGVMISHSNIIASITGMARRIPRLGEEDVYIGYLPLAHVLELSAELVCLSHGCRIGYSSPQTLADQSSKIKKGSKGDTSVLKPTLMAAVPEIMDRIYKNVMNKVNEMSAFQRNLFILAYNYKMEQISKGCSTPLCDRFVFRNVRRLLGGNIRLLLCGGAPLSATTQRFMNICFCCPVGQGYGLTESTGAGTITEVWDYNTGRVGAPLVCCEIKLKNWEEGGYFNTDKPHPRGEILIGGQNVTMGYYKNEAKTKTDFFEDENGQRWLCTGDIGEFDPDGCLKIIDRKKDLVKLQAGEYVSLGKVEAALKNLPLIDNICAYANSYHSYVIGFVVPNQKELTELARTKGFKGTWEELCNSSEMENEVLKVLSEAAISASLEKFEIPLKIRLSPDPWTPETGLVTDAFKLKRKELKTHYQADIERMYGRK
UniProt P51881, sequence (P51881 whole entry): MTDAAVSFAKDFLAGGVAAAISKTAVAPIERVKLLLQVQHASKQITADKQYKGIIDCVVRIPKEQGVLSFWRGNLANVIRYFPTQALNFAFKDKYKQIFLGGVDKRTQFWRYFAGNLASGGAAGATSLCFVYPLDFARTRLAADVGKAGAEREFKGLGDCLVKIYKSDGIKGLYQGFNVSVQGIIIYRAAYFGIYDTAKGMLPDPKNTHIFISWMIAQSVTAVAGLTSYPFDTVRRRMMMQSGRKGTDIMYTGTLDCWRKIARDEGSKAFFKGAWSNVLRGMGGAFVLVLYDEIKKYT
UniProt O89023, sequence (O89023 whole entry): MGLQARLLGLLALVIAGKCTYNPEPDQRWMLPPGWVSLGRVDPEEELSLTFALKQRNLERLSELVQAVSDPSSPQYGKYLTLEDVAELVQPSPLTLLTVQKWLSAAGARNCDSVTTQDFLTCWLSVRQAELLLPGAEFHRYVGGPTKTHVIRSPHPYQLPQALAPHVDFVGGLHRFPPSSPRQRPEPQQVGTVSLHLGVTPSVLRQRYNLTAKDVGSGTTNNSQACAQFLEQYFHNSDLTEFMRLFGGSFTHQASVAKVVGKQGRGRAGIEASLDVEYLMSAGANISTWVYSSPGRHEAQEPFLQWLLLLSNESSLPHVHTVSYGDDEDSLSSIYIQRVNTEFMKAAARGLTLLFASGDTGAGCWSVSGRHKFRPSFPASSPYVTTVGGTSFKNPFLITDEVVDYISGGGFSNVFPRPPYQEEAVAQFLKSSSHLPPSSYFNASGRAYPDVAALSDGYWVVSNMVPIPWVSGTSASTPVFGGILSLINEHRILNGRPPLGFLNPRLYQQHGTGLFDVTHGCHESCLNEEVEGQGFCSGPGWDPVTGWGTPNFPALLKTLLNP
UniProt Q9DC28, sequence (Q9DC28 whole entry, looked up): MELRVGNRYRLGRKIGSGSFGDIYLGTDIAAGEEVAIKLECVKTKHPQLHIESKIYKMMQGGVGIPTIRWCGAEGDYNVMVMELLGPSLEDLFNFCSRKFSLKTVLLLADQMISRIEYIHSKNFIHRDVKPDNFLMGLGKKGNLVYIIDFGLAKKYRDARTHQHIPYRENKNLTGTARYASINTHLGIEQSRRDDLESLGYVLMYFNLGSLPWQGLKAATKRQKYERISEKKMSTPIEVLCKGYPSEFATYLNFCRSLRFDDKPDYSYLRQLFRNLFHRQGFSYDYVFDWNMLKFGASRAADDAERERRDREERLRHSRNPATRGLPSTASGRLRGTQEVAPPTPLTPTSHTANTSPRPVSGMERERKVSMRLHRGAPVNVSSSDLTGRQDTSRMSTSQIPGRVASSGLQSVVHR
UniProt Q8VI63, sequence (Q8VI63 whole entry): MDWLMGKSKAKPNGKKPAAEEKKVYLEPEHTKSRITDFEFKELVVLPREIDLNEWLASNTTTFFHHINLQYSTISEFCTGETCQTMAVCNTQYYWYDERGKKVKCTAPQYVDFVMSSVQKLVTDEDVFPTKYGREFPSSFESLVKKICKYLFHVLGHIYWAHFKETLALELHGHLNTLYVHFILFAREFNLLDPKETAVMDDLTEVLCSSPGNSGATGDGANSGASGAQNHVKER

Compound in this experiment: CN[C@@H]1C[C@H]2O[C@@](C)([C@@H]1OC)n1c3ccccc3c3c4c(c5c6ccccc6n2c5c31)C(=O)NC4 [staurosporine]
Put plainly: log2 fold change of tryptic peptide abundance, ligand vs vehicle (limited proteolysis) (log2 ratio); higher = more trypsin-susceptible (destabilized). The conditions noted are these: ligand concentration: 20 uM; sample: mouse liver crude lysate; replicate design: treated separately.
Consider “UniProt P70349 (peptide sequence: IIFEDDR, peptide start residue: 31)”, for which the log2 fold change is -0.309.
Turning to “UniProt P58044 (peptide sequence: WWDNLNHLSPFVDHEK, peptide start residue: 208)”, the log2 fold change came out at 1.05.
Regarding “UniProt Q03147 (peptide sequence: DKNTNQIVAIKK, peptide start residue: 31)”, the log2 fold change is -2.43.
As to “UniProt Q63932 (peptide sequence: ISELGAGNGGVVTK, peptide start residue: 75)”, the log2 fold change is -0.512.
The same measure for “UniProt Q9CQE7 (peptide sequence: QFDAYPK, peptide start residue: 9)”: 0.366; for “UniProt Q9WVD5 (peptide sequence: TYSQVGFR, peptide start residue: 54)”: -1.35.
As to “UniProt O89023 (peptide sequence: VNTEFMK, peptide start residue: 339)”, the log2 fold change was -0.234.
Then “UniProt Q9DCQ2 (peptide sequence: VTMATHPDGFRLEGPLAAAHSSGPR, peptide start residue: 152)”, with -0.804; and “UniProt Q8VI63 (peptide sequence: ITDFEFK, peptide start residue: 35)”, with 0.579; and “UniProt O35488 (peptide sequence: YELIKYDVEKDEPVR, peptide start residue: 394)”, with 0.821.
Then “UniProt Q61036 (peptide sequence: ELLQHPFLK, peptide start residue: 493)”, with -2.37; and “UniProt Q61161 (peptide sequence: GLHHLHSQGK, peptide start residue: 123)”, with -1.65.
Take “UniProt P51881 (peptide sequence: KGTDIMYTGTLDCWRK, peptide start residue: 245)”: the log2 fold change stood at 0.454.
Then “UniProt P56593 (peptide sequence: FSNFAPLGIPR, peptide start residue: 360)”, with -0.352.
As to “UniProt O35492 (peptide sequence: MLEFDPAQR, peptide start residue: 600)”, the log2 fold change is -1.13.
The same measure for “UniProt P63158 (peptide sequence: HPDASVNFSEFSKKCSER, peptide start residue: 31)”: -0.395; for “UniProt Q8VCH6 (peptide sequence: LTQGETLR, peptide start residue: 368)”: 0.499; for “UniProt P47911 (peptide sequence: HQEGEIFDTEK, peptide start residue: 235)”: 0.281.
The same measure for “UniProt O35099 (peptide sequence: YLHDNQIVHR, peptide start residue: 800)”: -3.12; for “UniProt Q8BWW9 (peptide sequence: VKPPFVPTIR, peptide start residue: 928)”: -2.86.
The same measure for “UniProt P41241 (peptide sequence: GSLVDYLR, peptide start residue: 272)”: -1.06.
For the target “UniProt Q8CC86 (peptide sequence: VCLYLGLEEQEPHPGER, peptide start residue: 253)”, the log2 fold change is -0.575.
The same measure for “UniProt P12367 (peptide sequence: IVDVIGEK, peptide start residue: 270)”: 0.593; for “UniProt Q9DC28 (peptide sequence: FDDKPDYSYLR, peptide start residue: 260)”: -0.751.
With “UniProt P50285 (peptide sequence: TQLREPVLNDELPGR, peptide start residue: 277)”, the log2 fold change came to 0.327.
“UniProt Q9CQE1 (peptide sequence: HWSHEDPR, peptide start residue: 211)”: the log2 fold change was -0.522.
The same measure for “UniProt Q91WL5 (peptide sequence: GLLMLDGQTWFQHR, peptide start residue: 128)”: 0.409; for “UniProt O88643 (peptide sequence: LTDFGFCAQITPEQSKR, peptide start residue: 384)”: -2.39.
For the target “UniProt P27659 (peptide sequence: LLPLRQKK, peptide start residue: 170)”, the log2 fold change was -0.616.
The same measure for “UniProt Q99J95 (peptide sequence: IGQGTFGEVFK, peptide start residue: 25)”: -1; for “UniProt Q3TLP5 (peptide sequence: GLLPGAGGTQR, peptide start residue: 170)”: 0.658; for “UniProt Q9CZW4 (peptide sequence: ALDFGNGLQMLGQKPK, peptide start residue: 144)”: 0.538.
With “UniProt Q9DBN5 (peptide sequence: NEKDLEEIPSNVR, peptide start residue: 804)”, the log2 fold change was -1.06.
The same measure for “UniProt Q61037 (peptide sequence: DFVPYITK, peptide start residue: 907)”: -0.612.
On to “UniProt Q8BW96 (peptide sequence: IMISDFGLSK, peptide start residue: 161)”, for which the log2 fold change is -1.32.
The same measure for “UniProt O35945 (peptide sequence: TVAMQISQK, peptide start residue: 491)”: -0.312; for “UniProt Q66GT5 (peptide sequence: IDHTVLLGALPLK, peptide start residue: 41)”: 0.379; for “UniProt Q9WVJ2 (peptide sequence: GSIDEVDKR, peptide start residue: 322)”: -0.456.
